Measurements reported in PMC7862700, “An all-to-all approach to the identification of sequence-specific readers for epigenetic DNA modifications on cytosine”.

Key:
Assay in all cases: DAPPL (digital affinity profiling via proximity ligation, sequencing); 10 mM Tris-HCl pH 7.5, 50 mM NaCl, 1 mM DTT, 4% glycerol, room temperature, 30 min; GST-TFs on glutathione beads, 16-mer random dsDNA library, 0.1% formaldehyde crosslink after washing; high values mean tight binding
[1] = molecular target: T1, FEV (Homo sapiens, UniProt Q99581 1-238); conditions: protein: recombinant; tags: N-terminal GST; dsDNA, one strand shown
T1 sequence: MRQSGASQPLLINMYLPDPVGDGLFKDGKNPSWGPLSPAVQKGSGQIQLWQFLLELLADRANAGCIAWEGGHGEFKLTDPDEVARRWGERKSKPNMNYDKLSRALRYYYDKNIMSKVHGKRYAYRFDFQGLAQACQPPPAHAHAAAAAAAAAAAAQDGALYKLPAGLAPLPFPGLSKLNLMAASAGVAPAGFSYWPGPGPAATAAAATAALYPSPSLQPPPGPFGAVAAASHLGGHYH
In short: (§1)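 The binding signal reported is, for every hexamer, its read frequency for a factor over its read frequency for the tag-only sample. Reads came from pools of yeast-expressed, GST-fused human transcription factors on glutathione beads, barcoded with DNA and mixed with that sample, which were incubated with 200 nmole of a random double-stranded 16-mer DNA library in Tris/NaCl/DTT/glycerol buffer at room temperature for 30 min. After washing, the pools were crosslinked with 0.1% formaldehyde, proximity-ligated with BsaI/T4 ligase for 1 h at 37 °C, PCR-amplified and sequenced on an Illumina NextSeq500.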

[2] = molecular target: ETV5 (Homo sapiens, UniProt P41161 1-510); conditions: protein: recombinant; tags: N-terminal GST; dsDNA, one strand shown
Chain of ETV5 (P41161 whole entry): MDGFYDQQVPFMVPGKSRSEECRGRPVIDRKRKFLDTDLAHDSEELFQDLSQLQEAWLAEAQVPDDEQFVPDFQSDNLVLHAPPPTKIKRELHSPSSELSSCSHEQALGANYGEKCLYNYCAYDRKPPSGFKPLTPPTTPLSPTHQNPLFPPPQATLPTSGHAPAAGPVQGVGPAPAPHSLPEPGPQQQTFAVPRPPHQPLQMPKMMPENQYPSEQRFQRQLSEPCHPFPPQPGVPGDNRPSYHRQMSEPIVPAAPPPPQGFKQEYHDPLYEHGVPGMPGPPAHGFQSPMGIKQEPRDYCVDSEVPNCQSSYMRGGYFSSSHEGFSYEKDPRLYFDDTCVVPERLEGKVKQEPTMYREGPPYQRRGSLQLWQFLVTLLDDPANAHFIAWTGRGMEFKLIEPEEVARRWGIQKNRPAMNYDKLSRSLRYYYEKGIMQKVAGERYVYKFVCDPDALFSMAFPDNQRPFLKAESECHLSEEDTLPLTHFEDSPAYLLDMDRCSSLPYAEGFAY
In short: as §1

[3] = molecular target: HSF1 (Homo sapiens, UniProt Q00613 1-529); conditions: protein: recombinant; tags: N-terminal GST; chain copies: 3; dsDNA, one strand shown
Chain of HSF1 (Q00613 whole entry): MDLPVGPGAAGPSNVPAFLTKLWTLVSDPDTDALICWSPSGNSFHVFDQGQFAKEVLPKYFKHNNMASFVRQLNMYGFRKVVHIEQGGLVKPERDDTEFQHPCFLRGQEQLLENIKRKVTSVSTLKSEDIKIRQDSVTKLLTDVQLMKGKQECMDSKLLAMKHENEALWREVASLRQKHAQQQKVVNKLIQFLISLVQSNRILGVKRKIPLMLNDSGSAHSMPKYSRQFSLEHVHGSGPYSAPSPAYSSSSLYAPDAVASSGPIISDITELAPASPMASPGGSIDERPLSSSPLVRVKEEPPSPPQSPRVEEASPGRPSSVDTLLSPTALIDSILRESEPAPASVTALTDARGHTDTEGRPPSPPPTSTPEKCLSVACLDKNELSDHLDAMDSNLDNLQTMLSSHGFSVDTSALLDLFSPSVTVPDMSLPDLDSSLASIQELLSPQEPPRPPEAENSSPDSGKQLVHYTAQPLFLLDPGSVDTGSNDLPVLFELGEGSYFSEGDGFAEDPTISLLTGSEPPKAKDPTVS
In short: as §1

[4] = molecular target: T2, SPIC (Homo sapiens, UniProt Q8N5J4 1-248); conditions: protein: recombinant; tags: N-terminal GST; dsDNA, one strand shown
T2 sequence: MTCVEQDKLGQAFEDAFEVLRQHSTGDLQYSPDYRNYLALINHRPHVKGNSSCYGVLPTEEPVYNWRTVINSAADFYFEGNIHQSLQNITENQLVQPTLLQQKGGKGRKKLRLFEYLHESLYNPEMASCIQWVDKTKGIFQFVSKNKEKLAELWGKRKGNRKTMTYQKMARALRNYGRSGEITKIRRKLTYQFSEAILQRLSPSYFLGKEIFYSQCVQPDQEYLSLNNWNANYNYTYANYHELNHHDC
In short: as §1

[5] = molecular target: ELF4 (Homo sapiens, UniProt Q99607 1-663); conditions: protein: recombinant; tags: N-terminal GST; dsDNA, one strand shown
Chain of ELF4 (Q99607 whole entry): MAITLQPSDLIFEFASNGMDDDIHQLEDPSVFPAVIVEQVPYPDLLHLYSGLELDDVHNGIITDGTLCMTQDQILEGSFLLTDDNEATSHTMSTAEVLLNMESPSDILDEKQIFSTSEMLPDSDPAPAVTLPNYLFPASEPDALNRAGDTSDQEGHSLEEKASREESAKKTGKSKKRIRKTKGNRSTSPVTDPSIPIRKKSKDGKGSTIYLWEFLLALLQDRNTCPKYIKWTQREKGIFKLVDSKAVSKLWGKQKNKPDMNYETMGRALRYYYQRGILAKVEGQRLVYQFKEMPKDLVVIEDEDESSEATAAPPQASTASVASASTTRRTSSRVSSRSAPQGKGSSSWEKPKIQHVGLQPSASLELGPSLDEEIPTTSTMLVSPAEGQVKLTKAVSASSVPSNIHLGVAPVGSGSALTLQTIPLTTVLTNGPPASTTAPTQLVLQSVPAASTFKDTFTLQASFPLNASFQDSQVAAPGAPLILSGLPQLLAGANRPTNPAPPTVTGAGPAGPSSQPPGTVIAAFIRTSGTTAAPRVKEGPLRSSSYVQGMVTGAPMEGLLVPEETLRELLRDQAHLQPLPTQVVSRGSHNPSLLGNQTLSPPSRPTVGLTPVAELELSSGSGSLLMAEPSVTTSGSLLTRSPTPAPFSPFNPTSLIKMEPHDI
In short: as §1

[6] = molecular target: T3, ELK4 (Homo sapiens, UniProt P28324-2 1-405); conditions: protein: recombinant; tags: N-terminal GST; dsDNA, one strand shown
T3 sequence: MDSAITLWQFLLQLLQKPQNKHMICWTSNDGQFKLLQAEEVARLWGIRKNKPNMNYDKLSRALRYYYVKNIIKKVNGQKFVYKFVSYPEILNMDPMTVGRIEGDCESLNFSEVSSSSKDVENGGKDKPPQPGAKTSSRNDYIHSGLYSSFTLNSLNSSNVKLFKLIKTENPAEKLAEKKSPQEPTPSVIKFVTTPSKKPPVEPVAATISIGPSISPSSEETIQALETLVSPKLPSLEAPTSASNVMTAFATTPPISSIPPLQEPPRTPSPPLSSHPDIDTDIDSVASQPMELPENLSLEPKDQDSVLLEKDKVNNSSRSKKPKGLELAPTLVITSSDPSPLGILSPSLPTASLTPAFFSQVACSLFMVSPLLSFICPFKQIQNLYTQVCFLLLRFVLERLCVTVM
In short: as §1

[7] = molecular target: T4, ETV2 (Homo sapiens, UniProt O00321 1-342); conditions: protein: recombinant; tags: N-terminal GST; dsDNA, one strand shown
T4 sequence: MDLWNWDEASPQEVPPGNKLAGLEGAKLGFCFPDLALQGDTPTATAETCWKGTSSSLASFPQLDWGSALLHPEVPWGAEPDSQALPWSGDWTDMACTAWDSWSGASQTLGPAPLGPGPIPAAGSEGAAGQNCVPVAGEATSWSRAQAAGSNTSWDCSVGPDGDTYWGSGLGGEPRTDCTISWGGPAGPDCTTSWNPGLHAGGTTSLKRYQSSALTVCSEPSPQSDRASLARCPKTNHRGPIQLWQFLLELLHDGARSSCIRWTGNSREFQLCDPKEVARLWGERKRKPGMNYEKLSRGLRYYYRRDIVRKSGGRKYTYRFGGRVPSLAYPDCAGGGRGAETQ
In short: as §1

[8] = molecular target: T5, ELF3 (Homo sapiens, UniProt P78545 1-371); conditions: protein: recombinant; tags: N-terminal GST; dsDNA, one strand shown
T5 sequence: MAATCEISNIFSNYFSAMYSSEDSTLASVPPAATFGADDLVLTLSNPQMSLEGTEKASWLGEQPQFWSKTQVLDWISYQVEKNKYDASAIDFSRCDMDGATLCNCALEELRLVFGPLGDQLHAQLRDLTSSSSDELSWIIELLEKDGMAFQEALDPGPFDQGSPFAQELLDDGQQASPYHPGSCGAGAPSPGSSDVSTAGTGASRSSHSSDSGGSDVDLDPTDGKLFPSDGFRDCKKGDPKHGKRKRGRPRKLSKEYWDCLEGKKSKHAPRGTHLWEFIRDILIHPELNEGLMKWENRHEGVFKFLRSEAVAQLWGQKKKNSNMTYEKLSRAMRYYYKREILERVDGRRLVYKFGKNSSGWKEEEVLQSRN
In short: as §1

[9] = molecular target: CRX (Homo sapiens, UniProt O43186 1-299); conditions: protein: recombinant; tags: N-terminal GST; dsDNA, one strand shown
Chain of CRX (O43186 whole entry): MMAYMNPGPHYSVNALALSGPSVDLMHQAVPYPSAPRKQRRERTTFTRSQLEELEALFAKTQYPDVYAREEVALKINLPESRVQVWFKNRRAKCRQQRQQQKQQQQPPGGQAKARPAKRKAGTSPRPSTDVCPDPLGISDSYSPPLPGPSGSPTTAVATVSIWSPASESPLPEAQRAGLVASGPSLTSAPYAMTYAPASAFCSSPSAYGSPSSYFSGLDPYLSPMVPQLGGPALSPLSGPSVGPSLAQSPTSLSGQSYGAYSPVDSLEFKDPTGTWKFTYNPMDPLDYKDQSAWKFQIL
In short: as §1

[10] = molecular target: ETV1 (Homo sapiens, UniProt P50549 1-477); conditions: protein: recombinant; tags: N-terminal GST; dsDNA, one strand shown
Chain of ETV1 (P50549 whole entry): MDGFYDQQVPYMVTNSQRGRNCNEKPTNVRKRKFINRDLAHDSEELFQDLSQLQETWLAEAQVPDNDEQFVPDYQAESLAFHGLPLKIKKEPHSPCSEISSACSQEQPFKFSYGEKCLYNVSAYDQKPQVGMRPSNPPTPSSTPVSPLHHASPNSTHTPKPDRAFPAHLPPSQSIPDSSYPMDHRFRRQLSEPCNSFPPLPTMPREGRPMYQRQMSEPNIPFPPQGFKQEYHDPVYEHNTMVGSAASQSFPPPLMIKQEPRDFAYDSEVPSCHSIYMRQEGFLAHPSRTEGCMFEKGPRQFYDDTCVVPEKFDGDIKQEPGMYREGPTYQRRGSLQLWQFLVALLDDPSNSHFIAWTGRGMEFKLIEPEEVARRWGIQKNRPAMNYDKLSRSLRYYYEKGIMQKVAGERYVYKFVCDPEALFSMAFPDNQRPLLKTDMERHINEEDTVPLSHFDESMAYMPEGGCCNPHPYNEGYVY
In short: as §1

[11] = molecular target: T6, ERF (Homo sapiens, UniProt P50548 1-548); conditions: protein: recombinant; tags: N-terminal GST; dsDNA, one strand shown
T6 sequence: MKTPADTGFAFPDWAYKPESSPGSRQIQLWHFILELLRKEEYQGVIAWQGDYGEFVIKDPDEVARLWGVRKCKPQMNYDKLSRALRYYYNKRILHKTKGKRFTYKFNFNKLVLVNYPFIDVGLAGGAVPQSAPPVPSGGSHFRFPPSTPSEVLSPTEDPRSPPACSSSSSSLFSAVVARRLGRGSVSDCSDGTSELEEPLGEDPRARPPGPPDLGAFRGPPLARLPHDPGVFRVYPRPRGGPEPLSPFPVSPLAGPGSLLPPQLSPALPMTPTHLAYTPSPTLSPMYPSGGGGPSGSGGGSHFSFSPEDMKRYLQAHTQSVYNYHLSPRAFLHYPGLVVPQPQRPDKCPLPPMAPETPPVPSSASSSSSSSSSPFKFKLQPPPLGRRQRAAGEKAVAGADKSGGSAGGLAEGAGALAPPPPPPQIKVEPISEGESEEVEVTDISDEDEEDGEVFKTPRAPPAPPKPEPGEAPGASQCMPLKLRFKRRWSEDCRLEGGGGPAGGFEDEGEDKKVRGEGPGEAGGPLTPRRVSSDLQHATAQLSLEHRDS
In short: as §1

[12] = molecular target: T7, ETV3L (Homo sapiens, UniProt Q6ZN32 1-361); conditions: protein: recombinant; tags: N-terminal GST; dsDNA, one strand shown
T7 sequence: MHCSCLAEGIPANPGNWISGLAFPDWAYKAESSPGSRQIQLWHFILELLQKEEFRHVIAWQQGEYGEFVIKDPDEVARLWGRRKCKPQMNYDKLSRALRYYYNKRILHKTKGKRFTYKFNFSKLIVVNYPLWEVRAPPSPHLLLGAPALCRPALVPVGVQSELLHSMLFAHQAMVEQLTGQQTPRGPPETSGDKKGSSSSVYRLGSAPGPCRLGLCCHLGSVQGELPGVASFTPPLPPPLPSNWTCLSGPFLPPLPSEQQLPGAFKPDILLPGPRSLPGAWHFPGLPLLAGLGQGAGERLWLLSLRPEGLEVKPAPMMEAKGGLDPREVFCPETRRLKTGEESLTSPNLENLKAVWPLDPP
In short: as §1

[13] = molecular target: T8, ETS2 (Homo sapiens, UniProt P15036 1-469); conditions: protein: recombinant; tags: N-terminal GST; dsDNA, one strand shown
T8 sequence: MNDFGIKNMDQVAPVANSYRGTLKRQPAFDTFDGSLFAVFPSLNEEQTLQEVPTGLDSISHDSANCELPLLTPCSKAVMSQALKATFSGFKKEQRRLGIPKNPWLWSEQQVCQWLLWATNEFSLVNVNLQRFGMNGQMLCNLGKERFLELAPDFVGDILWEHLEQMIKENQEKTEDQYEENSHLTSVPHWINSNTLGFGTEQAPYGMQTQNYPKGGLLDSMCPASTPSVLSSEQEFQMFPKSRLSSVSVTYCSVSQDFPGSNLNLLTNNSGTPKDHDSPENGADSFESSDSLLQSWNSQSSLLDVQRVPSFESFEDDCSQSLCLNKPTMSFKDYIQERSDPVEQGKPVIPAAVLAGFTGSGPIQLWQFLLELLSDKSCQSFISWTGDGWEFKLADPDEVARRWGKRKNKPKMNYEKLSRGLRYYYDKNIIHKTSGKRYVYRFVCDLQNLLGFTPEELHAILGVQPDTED
In short: as §1

[14] = molecular target: T9, SPDEF (Homo sapiens, UniProt O95238 1-335); conditions: protein: recombinant; tags: N-terminal GST; dsDNA, one strand shown
T9 sequence: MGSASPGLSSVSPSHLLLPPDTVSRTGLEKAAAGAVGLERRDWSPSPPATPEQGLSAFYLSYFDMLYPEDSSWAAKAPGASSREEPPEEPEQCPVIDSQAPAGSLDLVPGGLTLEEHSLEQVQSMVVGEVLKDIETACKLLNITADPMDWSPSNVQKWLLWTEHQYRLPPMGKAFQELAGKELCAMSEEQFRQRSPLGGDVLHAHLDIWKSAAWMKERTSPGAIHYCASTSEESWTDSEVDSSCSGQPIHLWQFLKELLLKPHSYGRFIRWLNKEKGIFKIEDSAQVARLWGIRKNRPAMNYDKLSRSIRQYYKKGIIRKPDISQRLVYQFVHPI
In short: as §1

[15] = molecular target: T10, ETV7 (Homo sapiens, UniProt Q9Y603 1-341); conditions: protein: recombinant; tags: N-terminal GST; dsDNA, one strand shown
T10 sequence: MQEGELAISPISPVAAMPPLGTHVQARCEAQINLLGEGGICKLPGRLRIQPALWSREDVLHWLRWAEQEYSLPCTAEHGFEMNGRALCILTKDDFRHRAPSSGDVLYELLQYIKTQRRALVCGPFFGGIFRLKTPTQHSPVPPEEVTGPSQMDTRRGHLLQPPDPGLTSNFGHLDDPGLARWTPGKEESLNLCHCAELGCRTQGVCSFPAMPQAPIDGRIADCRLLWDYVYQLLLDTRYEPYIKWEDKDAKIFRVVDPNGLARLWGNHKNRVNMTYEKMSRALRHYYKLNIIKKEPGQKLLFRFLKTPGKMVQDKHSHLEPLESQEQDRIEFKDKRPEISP
In short: as §1

[16] = molecular target: T11, ELF5 (Homo sapiens, UniProt Q9UKW6-2 1-255); conditions: protein: recombinant; tags: N-terminal GST; dsDNA, one strand shown
T11 sequence: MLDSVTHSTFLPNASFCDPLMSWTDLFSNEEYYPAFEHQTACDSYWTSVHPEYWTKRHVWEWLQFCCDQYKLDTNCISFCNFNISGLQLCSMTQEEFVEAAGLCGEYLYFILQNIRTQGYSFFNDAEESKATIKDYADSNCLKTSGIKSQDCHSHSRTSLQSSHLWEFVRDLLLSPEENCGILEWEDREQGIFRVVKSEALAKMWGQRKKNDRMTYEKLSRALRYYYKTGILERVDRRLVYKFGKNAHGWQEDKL
In short: as §1

[17] = molecular target: T12, ETV3 (Homo sapiens, UniProt P41162-2 1-143); conditions: protein: recombinant; tags: N-terminal GST; dsDNA, one strand shown
T12 sequence: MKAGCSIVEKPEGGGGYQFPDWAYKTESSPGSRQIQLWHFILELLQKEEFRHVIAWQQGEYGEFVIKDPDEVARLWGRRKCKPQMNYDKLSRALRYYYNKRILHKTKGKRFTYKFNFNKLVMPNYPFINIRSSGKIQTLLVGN
In short: as §1

[18] = molecular target: ETV6 (Homo sapiens, UniProt P41212 1-452); conditions: protein: recombinant; tags: N-terminal GST; dsDNA, one strand shown
Chain of ETV6 (P41212 whole entry): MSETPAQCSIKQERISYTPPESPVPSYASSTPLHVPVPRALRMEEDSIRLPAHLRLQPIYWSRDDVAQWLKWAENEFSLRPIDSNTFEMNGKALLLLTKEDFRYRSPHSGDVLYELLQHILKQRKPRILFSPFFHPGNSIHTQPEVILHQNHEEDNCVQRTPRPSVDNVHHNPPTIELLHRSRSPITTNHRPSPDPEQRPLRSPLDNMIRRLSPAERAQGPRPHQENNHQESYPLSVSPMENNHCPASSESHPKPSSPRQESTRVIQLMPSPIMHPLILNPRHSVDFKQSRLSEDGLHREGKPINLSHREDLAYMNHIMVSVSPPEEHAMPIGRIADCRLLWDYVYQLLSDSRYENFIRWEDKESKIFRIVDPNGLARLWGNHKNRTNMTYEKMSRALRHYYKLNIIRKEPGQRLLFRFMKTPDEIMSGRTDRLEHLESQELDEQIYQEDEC
In short: as §1

Sequence	binding signal [1]	binding signal [2]	binding signal [3]	binding signal [4]	binding signal [5]	binding signal [6]	binding signal [7]	binding signal [8]	binding signal [9]	binding signal [10]	binding signal [11]	binding signal [12]	binding signal [13]	binding signal [14]	binding signal [15]	binding signal [16]	binding signal [17]	binding signal [18]
ATCCGA	1.29 fold enrichment (6-mer frequency, TF over GST control)	1.2 fold enrichment (6-mer frequency, TF over GST control)	1.56 fold enrichment (6-mer frequency, TF over GST control)	1.31 fold enrichment (6-mer frequency, TF over GST control)	1.13 fold enrichment (6-mer frequency, TF over GST control)	1.18 fold enrichment (6-mer frequency, TF over GST control)	1.24 fold enrichment (6-mer frequency, TF over GST control)	1.09 fold enrichment (6-mer frequency, TF over GST control)	2.02 fold enrichment (6-mer frequency, TF over GST control)	1.17 fold enrichment (6-mer frequency, TF over GST control)	1.22 fold enrichment (6-mer frequency, TF over GST control)	1.24 fold enrichment (6-mer frequency, TF over GST control)	1.08 fold enrichment (6-mer frequency, TF over GST control)	1.26 fold enrichment (6-mer frequency, TF over GST control)	1.15 fold enrichment (6-mer frequency, TF over GST control)	1.25 fold enrichment (6-mer frequency, TF over GST control)	1.11 fold enrichment (6-mer frequency, TF over GST control)	1.24 fold enrichment (6-mer frequency, TF over GST control)
CTCATC	1.34 fold enrichment (6-mer frequency, TF over GST control)	1.34 fold enrichment (6-mer frequency, TF over GST control)	1.27 fold enrichment (6-mer frequency, TF over GST control)	1.49 fold enrichment (6-mer frequency, TF over GST control)	1.35 fold enrichment (6-mer frequency, TF over GST control)	1.32 fold enrichment (6-mer frequency, TF over GST control)	1.45 fold enrichment (6-mer frequency, TF over GST control)	1.49 fold enrichment (6-mer frequency, TF over GST control)	1.32 fold enrichment (6-mer frequency, TF over GST control)	1.4 fold enrichment (6-mer frequency, TF over GST control)	1.44 fold enrichment (6-mer frequency, TF over GST control)	1.5 fold enrichment (6-mer frequency, TF over GST control)	1.32 fold enrichment (6-mer frequency, TF over GST control)	1.39 fold enrichment (6-mer frequency, TF over GST control)	1.23 fold enrichment (6-mer frequency, TF over GST control)	1.44 fold enrichment (6-mer frequency, TF over GST control)	1.48 fold enrichment (6-mer frequency, TF over GST control)	1.37 fold enrichment (6-mer frequency, TF over GST control)
